Assay results as given in PubChem BioAssay (EPA / NIEHS).
Inconclusive results are not listed. Active and inactive are the calls of the source. Rule for the calls, unless noted: active = hit-call score of the fitted dose curve at least 0.9, where 1 is the maximum; inconclusive = response in the unintended direction; inactive = score below 0.9.

Key:
[1] = ATG_TCF_b_cat_CIS: Attagene CIS-FACTORIAL HepG2 Assay for human T-Cell-Factor with beta-catenin (TCF/b-cat) (AID 2282965; active = hit-call score of the fitted dose curve at least 0.9, where 1 is the maximum; inactive = score below 0.9); details: HepG2 TCF/beta-catenin cis-reporter transcription, actives raise or lower the signal
Outline: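 Measured: reporter mRNA in HepG2 transiently transfected with cis-promoter reporter units, 24 h after chemical addition. Fitting was bidirectional, DMSO as negative control.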

[2] = ATG_TAL_CIS: Attagene CIS-FACTORIAL HepG2 Assay for human TAL Basal Promoter (AID 2282966; active = hit-call score of the fitted dose curve at least 0.9, where 1 is the maximum; inactive = score below 0.9;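 note: background control endpoint measuring basal TAL promoter reporter mRNA not a specific factor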); details: HepG2 Attagene cis-factorial TAL promoter reporter; actives raise or lower the signal
Outline: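 Basal-promoter background-control endpoint from a multiplexed HepG2 reporter panel. Cells were exposed 24 h, then reporter mRNA was read by RT-PCR/CE fluorescence and fitted in both directions relative to DMSO.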

[3] = ATG_VDRE_CIS: Attagene CIS-FACTORIAL HepG2 Assay for human Vitamin D Receptor Element (VDRE) (AID 2282968; active = hit-call score of the fitted dose curve at least 0.9, where 1 is the maximum; inactive = score below 0.9); details: HepG2 VDRE cis-reporter transcription, actives raise or lower the signal
Outline: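 Measures endogenous factor activity through cis-element-driven reporter transcripts in transiently transfected HepG2. Cells are treated 24 h; reporter mRNA is quantified by RT-PCR and capillary electrophoresis; fitting is bidirectional.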

[4] = target: Estrogen receptor (Homo sapiens) (UniProt P03372); assay: ATG_ERa_TRANS: Attagene TRANS-FACTORIAL HepG2 Assay for human Estrogen Receptor alpha (ERa) (AID 2282970); details: HepG2 Attagene TRANS ERa GAL4 reporter, mRNA
Chain of Estrogen receptor (Homo sapiens) (P03372 whole entry, looked up, the tested form may be a part): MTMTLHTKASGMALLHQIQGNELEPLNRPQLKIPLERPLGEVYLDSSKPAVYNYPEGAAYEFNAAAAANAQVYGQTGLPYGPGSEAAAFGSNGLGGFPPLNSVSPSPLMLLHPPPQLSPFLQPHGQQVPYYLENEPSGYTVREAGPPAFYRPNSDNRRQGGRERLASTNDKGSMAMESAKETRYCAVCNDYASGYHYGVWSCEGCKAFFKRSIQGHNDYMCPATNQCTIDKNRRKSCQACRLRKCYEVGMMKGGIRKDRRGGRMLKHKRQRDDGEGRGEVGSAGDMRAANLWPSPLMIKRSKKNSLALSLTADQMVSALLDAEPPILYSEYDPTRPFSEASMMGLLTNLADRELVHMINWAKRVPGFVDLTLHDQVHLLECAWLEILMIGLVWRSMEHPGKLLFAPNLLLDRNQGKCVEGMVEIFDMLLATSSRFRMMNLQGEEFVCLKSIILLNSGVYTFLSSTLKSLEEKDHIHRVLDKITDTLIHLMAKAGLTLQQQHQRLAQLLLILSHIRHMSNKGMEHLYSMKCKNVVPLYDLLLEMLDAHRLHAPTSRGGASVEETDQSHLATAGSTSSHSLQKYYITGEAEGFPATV
Outline: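 Gal4-fusion ERa transactivation, measured as reporter transcript level in transiently transfected HepG2 cells. Exposure 24 h; RT-PCR plus capillary electrophoresis with fluorescence detection.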

[5] = target: X-box-binding protein 1 (Homo sapiens) (UniProt P17861); assay: ATG_Xbp1_CIS: Attagene CIS-FACTORIAL HepG2 Assay for human X-box Binding Protein 1 (XBP1) (AID 2282972; active = hit-call score of the fitted dose curve at least 0.9, where 1 is the maximum; inactive = score below 0.9); details: HepG2 XBP1 cis-element reporter, Attagene multiplex; actives raise or lower the signal
Chain of X-box-binding protein 1 (Homo sapiens) (P17861 whole entry, looked up): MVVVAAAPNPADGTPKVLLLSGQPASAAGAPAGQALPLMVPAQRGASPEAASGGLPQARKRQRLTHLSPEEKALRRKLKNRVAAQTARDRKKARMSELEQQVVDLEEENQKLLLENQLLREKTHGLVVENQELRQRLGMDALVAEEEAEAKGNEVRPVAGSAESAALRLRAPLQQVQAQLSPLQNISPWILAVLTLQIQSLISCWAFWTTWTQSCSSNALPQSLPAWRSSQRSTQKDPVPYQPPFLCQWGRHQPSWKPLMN
Outline: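 Multiplexed cis-reporter readout in transfected HepG2 liver cells. Exposure lasted 24 hours. Activity in either direction was fitted against DMSO as negative control and baseline.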

[6] = ATG_M_19_TRANS: Attagene TRANS-FACTORIAL HepG2 Assay for M19 Transcription Factor (Internal Marker) (AID 2282974); details: HepG2 Attagene TRANS-FACTORIAL M19 internal marker reporter
Outline: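 Reporter mRNA induction was measured in transfected HepG2 cells 24 h after dosing. Endpoint fitted upward relative to DMSO and serves as a background control within the multiplexed TRANS panel.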

[7] = target: Hepatocyte nuclear factor 4-alpha (Homo sapiens) (UniProt P41235); assay: ATG_HNF4a_TRANS: Attagene TRANS-FACTORIAL HepG2 Assay for human Hepatocyte Nuclear Factor 4 alpha (HNF4a) (AID 2282982); details: HepG2 HNF4a transactivation reporter, mRNA readout
Chain of Hepatocyte nuclear factor 4-alpha (Homo sapiens) (P41235 whole entry, looked up): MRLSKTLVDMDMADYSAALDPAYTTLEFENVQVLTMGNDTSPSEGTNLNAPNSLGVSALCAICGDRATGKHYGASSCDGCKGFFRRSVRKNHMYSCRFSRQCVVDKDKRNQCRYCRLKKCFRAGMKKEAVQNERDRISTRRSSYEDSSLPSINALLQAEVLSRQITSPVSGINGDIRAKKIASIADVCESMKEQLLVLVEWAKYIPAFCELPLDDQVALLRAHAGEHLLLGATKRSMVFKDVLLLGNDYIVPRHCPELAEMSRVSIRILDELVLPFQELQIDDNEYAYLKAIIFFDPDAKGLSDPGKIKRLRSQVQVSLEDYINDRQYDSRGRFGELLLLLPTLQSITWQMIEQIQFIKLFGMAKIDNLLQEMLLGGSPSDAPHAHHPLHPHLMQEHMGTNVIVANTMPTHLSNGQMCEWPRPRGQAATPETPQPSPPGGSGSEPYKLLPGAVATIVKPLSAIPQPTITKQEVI
Outline: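 Multiplexed reporter assay: transfected HepG2, 24 h exposure, total RNA → oligo(dT) RT → PCR → 6-FAM extension → HpaI digest → CE fluorescence. DMSO = negative control.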

[8] = ATG_M_32_TRANS: Attagene TRANS-FACTORIAL HepG2 Assay for M32 Transcription Factor (Internal Marker) (AID 2282984); details: HepG2 Attagene TRANS M32 internal marker reporter
Outline: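 Cell-based TRANS-format assay in HepG2: exogenous chimeric GAL4 reporter units transiently expressed, compounds applied 24 h. Reporter mRNA detected by RT-PCR plus capillary electrophoresis; this readout is an internal background marker.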

[9] = target: Nuclear receptor subfamily 4 group A member 2 (Homo sapiens) (UniProt P43354); assay: ATG_NURR1_TRANS: Attagene TRANS-FACTORIAL HepG2 Assay for human Nuclear Receptor Related Protein 1 (NURR1) (AID 2282985); details: HepG2 Attagene TRANS reporter, mRNA readout
Chain of Nuclear receptor subfamily 4 group A member 2 (Homo sapiens) (P43354 whole entry, looked up, the tested form may be a part): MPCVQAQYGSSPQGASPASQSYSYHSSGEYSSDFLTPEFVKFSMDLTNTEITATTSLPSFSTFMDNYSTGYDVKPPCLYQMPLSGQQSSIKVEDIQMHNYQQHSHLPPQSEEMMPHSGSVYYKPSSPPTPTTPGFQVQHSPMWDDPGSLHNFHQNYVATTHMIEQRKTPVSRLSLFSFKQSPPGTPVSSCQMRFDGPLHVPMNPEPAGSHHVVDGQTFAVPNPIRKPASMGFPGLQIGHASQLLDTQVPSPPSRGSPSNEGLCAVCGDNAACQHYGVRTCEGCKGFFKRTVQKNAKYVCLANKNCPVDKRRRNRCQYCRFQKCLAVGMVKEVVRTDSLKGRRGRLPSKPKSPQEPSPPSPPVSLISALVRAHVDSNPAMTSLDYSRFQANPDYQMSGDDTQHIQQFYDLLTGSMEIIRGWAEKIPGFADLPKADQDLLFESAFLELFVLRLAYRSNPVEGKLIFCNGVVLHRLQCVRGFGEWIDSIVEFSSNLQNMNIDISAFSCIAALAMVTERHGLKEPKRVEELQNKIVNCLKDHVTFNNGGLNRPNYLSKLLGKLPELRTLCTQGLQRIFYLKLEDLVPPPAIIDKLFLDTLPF
Outline: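 Measures transcriptional activation by an exogenous NR-Gal4 chimera in transfected HepG2 liver cells. After 24 h, reporter RNA is reverse-transcribed, amplified and resolved by capillary electrophoresis; DMSO defines baseline.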

[10] = target: Transcriptional activator Myb (Homo sapiens) (UniProt P10242); assay: ATG_Myb_CIS: Attagene CIS-FACTORIAL HepG2 Assay for human Myeloblastosis (Myb) Proto-Oncogene Transcription Factor (AID 2282986; active = hit-call score of the fitted dose curve at least 0.9, where 1 is the maximum; inactive = score below 0.9); details: HepG2 Attagene CIS-FACTORIAL Myb reporter transcription; actives raise or lower the signal
Chain of Transcriptional activator Myb (Homo sapiens) (P10242 whole entry, looked up): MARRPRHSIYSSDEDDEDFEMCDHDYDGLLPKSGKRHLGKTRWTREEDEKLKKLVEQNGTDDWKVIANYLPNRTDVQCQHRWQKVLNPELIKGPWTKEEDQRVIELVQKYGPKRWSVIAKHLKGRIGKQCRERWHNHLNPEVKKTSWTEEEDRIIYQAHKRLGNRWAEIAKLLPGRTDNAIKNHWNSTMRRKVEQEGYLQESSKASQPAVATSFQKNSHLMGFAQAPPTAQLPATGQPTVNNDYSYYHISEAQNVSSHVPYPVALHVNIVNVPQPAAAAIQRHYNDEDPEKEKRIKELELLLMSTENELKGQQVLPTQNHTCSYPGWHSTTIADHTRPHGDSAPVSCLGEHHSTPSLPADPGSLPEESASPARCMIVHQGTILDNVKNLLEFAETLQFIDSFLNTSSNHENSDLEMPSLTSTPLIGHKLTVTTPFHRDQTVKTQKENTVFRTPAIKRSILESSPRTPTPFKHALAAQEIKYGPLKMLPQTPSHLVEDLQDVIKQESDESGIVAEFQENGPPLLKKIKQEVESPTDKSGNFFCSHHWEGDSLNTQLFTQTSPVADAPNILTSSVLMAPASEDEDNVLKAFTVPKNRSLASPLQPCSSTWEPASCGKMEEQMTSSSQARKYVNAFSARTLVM
Outline: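 Transiently transfected HepG2 cells, treated 24 h. Reporter mRNA quantified by RT-PCR/capillary electrophoresis; bidirectional fit relative to DMSO.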

[11] = target: Steroid hormone receptor ERR1 (Homo sapiens) (UniProt P11474); assay: ATG_ERRa_TRANS: Attagene TRANS-FACTORIAL HepG2 Assay for human Estrogen-Related Receptor alpha (ERRa) (AID 2282971); details: HepG2 Attagene TRANS reporter, ERRa transactivation
Chain of Steroid hormone receptor ERR1 (Homo sapiens) (P11474 whole entry, looked up, the tested form may be a part): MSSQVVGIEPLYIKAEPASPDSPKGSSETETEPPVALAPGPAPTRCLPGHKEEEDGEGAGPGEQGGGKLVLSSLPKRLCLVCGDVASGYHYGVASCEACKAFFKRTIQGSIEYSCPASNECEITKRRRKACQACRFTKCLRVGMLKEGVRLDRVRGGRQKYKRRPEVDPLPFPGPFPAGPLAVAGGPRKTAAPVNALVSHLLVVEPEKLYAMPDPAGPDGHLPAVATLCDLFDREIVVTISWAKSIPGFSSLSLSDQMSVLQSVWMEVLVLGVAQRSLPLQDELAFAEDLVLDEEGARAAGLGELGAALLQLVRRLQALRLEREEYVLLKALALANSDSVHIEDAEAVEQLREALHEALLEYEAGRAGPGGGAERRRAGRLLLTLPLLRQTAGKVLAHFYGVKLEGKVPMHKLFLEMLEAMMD
Outline: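 HepG2 cells transiently transfected with GAL4-UAS reporter units and chimeric NR-Gal4 constructs; after 24 hour compound incubation, reporter mRNA quantified by RT-PCR, fluorescent labelling and capillary electrophoresis, gain of signal versus DMSO.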

[12] = ATG_GAL4_TRANS: Attagene TRANS-FACTORIAL HepG2 Assay for GAL4 (Internal Marker) (AID 2282976); details: HepG2 Attagene TRANS GAL4 internal marker reporter
Outline: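 Background-control readout: GAL4-UAS reporter transcript in transiently transfected HepG2 cells after 24 h compound exposure. Measured by RT-PCR, 6-FAM primer extension, HpaI digest and capillary electrophoresis; gain-of-signal fit versus DMSO.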

[13] = target: Oxysterols receptor LXR-alpha (Homo sapiens) (UniProt Q13133); assay: ATG_LXRa_TRANS: Attagene TRANS-FACTORIAL HepG2 Assay for human Liver X Receptor alpha (LXRa) (AID 2282980); details: HepG2 Attagene TRANS reporter, LXRa transactivation
Chain of Oxysterols receptor LXR-alpha (Homo sapiens) (Q13133 whole entry, looked up, the tested form may be a part): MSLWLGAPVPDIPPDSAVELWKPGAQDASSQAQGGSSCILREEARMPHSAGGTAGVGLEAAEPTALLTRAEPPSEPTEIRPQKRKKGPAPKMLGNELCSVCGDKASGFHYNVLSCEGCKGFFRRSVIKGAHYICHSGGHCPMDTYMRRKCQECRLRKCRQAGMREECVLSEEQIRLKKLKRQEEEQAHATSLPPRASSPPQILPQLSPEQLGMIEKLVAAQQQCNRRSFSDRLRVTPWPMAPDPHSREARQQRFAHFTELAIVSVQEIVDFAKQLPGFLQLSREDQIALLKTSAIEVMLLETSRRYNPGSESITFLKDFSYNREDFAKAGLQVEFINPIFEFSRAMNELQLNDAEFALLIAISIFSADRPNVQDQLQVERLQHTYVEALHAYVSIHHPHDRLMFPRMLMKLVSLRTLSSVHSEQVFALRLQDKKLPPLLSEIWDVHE
Outline: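 HepG2 cells transiently transfected with GAL4-UAS reporter units for chimeric NR-Gal4 proteins, exposed to chemicals for 24 h. Reporter mRNA quantified by RT-PCR and capillary electrophoresis; gain of signal fitted relative to DMSO.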

[14] = ATG_M_06_TRANS: Attagene TRANS-FACTORIAL HepG2 Assay for M06 Transcription Factor (Internal Marker) (AID 2282983); details: HepG2 Attagene TRANS M06 internal marker reporter
Outline: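 mRNA levels of a reporter transcript, quantified as FAM fluorescence on capillary electrophoresis, served as readout. HepG2 cells expressing exogenous GAL4-chimera reporter constructs were exposed for 24 h. Gain of signal over DMSO was evaluated.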

[15] = target: Glucocorticoid receptor (Homo sapiens) (UniProt P04150); assay: ATG_GR_TRANS: Attagene TRANS-FACTORIAL HepG2 Assay for human Glucocorticoid Receptor (GR) (AID 2282978); details: HepG2 Attagene TRANS GR reporter, mRNA transcription;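 note: activators score as hits since higher reporter transcript over DMSO is fitted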
Chain of Glucocorticoid receptor (Homo sapiens) (P04150 whole entry, looked up, the tested form may be a part): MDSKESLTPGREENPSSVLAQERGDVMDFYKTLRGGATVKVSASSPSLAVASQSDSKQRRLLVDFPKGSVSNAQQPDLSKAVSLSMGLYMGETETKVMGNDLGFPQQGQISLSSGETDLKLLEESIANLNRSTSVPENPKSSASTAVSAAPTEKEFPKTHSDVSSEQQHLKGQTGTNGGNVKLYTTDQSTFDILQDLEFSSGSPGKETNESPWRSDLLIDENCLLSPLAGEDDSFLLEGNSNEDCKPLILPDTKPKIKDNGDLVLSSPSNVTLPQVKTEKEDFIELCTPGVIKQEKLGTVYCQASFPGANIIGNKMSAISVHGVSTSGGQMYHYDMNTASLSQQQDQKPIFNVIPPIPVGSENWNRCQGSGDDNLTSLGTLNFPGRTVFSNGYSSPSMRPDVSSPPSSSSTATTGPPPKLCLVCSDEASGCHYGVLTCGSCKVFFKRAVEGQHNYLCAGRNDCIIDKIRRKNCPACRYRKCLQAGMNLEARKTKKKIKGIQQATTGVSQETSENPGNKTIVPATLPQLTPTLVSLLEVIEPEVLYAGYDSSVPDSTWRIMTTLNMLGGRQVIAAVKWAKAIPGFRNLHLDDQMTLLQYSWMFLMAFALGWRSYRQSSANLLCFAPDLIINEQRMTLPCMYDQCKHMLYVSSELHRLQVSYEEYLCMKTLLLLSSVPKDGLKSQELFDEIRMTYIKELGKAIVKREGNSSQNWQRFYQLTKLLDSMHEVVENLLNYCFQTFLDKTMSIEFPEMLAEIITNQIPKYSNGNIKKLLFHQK
Outline: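 Reporter transcript levels, detected by fluorescence after RT-PCR and capillary electrophoresis, served as the endpoint. HepG2 cells bearing transfected GAL4-UAS reporters responsive to NR-GAL4 chimeras were incubated with compound 24 h; DMSO defined baseline.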

[16] = target: Nuclear receptor subfamily 1 group I member 3 (Homo sapiens) (UniProt Q14994); assay: ATG_CAR_TRANS: Attagene TRANS-FACTORIAL HepG2 Assay for human Constitutive Androstane Receptor (CAR) (AID 2282969); details: HepG2 Attagene TRANS-FACTORIAL CAR reporter;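 note: activators raise reporter mRNA above DMSO so AC50 marks induction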
Outline: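 Signal is reporter mRNA induction relative to DMSO, measured 24 h after dosing by RT-PCR with fluorescent primer extension and capillary electrophoresis. Human HepG2 liver cells carried transiently transfected chimeric NR-Gal4/GAL4-UAS reporter constructs.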

[17] = target: Oxysterols receptor LXR-beta (Homo sapiens) (UniProt P55055); assay: ATG_LXRb_TRANS: Attagene TRANS-FACTORIAL HepG2 Assay for human Liver X Receptor beta (LXRb) (AID 2282981); details: HepG2 Attagene TRANS GAL4-LXRb reporter, mRNA
Chain of Oxysterols receptor LXR-beta (Homo sapiens) (P55055 whole entry, looked up, the tested form may be a part): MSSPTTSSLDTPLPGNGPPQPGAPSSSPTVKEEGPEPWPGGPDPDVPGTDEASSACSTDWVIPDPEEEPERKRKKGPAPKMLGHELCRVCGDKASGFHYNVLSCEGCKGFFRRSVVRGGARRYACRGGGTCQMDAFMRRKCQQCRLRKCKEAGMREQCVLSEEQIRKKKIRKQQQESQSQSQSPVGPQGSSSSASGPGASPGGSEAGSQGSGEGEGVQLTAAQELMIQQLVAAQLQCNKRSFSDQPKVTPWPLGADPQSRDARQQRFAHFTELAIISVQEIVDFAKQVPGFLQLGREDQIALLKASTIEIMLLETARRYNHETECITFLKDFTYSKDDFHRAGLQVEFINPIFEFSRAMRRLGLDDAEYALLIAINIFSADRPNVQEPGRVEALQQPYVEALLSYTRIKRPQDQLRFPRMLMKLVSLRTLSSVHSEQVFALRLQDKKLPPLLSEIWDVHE
Outline: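 After 24 h of chemical treatment, transfected HepG2 cells yield total RNA; reporter cDNA is PCR-amplified, FAM-labelled, HpaI-cut and run on capillary electrophoresis. Signal reflects chimeric LXRb-Gal4 activity on GAL4-UAS reporters.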

Measured: AC50

C=CCOC(=O)/C=C\C(=O)OCC=C
inactive: [2] | [4] | [6] | [7] | [8] | [9] | [10]
active: [1] 15.1 µM | [3] 27 µM | [5] 26.5 µM

CC(C)C(=O)c1ccccc1
not listed: [3] | [4] | [6] | [9] | [15] | [16] | [17]
inactive: all other assays above

CCC(=O)OC/C=C(\C)CCC=C(C)C
not listed: [8] | [9] | [11] | [12] | [13] | [16] | [17]
inactive: all other assays above

CC(C)N(c1ccccc1)C(C)C
not listed: [4] | [6] | [8] | [11] | [12] | [13]
inactive: all other assays above

CC(C)(C)c1cc(CCC(=O)OCCSCCOC(=O)CCc2cc(C(C)(C)C)c(O)c(C(C)(C)C)c2)cc(C(C)(C)C)c1O
not listed: [4] | [6] | [12] | [14] | [16]
inactive: all other assays above
